The results in this text go back to publication PMC7862700, “An all-to-all approach to the identification of sequence-specific readers for epigenetic DNA modifications on cytosine”.

Assay in all cases: DAPPL (digital affinity profiling via proximity ligation, sequencing); 10 mM Tris-HCl pH 7.5, 50 mM NaCl, 1 mM DTT, 4% glycerol, room temperature, 30 min; GST-TFs on glutathione beads, 16-mer random dsDNA library, 0.1% formaldehyde crosslink after washing; high values mean tight binding
Common to all, as to conditions: protein: recombinant; tags: N-terminal GST; dsDNA, one strand shown

For test [1], the target named is T1, FLI1 (Homo sapiens, UniProt Q01543 1-452).
T1 sequence: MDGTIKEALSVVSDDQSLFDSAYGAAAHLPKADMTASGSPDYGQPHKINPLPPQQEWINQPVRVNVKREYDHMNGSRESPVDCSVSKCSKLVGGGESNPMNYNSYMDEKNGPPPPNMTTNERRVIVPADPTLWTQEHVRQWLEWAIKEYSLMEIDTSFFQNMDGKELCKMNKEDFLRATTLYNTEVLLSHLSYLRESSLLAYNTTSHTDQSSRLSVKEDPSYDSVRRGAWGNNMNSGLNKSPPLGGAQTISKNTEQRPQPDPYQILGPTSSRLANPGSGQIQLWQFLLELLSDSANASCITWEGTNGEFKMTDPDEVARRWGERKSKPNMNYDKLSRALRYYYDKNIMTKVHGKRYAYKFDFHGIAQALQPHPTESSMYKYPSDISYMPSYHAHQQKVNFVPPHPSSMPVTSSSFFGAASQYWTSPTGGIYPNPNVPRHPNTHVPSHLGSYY
A digest of the protocol:
(§1)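 Pools were built from human transcription factors expressed in yeast as GST fusions, captured on glutathione beads and DNA-barcoded, along with a tag-only sample. Incubation with 200 nmole of a 16-mer random double-stranded DNA library lasted 30 min at room temperature in Tris/NaCl/DTT/glycerol buffer, and was followed by washing, 0.1% formaldehyde crosslinking, proximity ligation, PCR amplification and Illumina NextSeq500 sequencing. Binding signal is the quotient of each hexamer's read frequency for a factor and its frequency for the tag-only sample.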

Test [2] concerns the target T2, ELK1 (Homo sapiens, UniProt P19419 1-428).
T2 sequence: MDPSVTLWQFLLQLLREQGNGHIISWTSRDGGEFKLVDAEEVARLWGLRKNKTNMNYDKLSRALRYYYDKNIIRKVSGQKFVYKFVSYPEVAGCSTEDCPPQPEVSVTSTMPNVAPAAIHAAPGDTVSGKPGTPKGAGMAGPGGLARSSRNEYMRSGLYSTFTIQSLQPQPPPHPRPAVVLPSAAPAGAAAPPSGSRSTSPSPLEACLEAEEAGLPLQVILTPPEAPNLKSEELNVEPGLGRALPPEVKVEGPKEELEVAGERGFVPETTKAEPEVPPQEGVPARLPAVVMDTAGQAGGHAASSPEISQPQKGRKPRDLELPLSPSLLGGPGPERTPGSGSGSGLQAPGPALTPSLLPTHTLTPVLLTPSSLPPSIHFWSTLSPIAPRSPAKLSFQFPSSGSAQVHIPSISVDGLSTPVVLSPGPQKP
The method, boiled down: as §1

Test [3] concerns the target T3, GABPA (Homo sapiens, UniProt Q06546 1-454).
T3 sequence: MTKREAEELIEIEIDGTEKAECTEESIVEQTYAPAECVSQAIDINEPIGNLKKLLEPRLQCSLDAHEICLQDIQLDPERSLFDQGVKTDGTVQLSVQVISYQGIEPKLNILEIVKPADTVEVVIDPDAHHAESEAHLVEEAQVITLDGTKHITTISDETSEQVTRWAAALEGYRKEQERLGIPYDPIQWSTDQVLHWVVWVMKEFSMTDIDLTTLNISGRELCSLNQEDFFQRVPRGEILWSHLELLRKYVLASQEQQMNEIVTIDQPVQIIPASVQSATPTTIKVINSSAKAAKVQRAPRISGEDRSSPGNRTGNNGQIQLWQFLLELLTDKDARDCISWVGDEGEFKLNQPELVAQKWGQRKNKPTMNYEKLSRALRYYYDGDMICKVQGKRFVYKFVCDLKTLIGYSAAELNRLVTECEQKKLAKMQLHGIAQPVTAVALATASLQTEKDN
A digest of the protocol:
as §1

Test [4] has as its target T4, ERG (Homo sapiens, UniProt P11308 1-479).
T4 sequence: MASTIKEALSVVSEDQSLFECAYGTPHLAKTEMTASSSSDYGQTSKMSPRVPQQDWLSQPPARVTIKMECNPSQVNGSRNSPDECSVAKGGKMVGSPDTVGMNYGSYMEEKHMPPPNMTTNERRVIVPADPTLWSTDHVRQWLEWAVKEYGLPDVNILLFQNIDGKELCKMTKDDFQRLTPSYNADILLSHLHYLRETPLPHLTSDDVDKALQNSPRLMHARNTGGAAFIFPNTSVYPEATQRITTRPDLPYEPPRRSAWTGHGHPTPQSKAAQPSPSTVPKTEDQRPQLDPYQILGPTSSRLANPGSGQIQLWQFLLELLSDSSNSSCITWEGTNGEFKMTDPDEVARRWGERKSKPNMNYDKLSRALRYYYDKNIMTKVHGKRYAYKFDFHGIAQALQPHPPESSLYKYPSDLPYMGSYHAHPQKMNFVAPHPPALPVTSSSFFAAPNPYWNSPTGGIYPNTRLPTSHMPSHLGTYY
A digest of the protocol:
as §1

Test [5] deals with ELF1 (Homo sapiens, UniProt P32519 1-619). The method, boiled down:
as §1

The target of test [6] is T5, EHF (Homo sapiens, UniProt Q9NZC4 1-300).
T5 sequence: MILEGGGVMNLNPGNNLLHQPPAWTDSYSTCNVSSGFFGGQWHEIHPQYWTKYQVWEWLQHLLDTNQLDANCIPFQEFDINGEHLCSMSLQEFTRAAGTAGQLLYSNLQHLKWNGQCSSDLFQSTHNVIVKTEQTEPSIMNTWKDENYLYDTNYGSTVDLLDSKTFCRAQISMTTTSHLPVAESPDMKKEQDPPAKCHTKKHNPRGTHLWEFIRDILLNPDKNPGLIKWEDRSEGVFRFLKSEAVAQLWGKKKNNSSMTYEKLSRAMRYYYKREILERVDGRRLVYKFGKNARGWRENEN
The method, boiled down: as §1

Test [7] has as its target SPI1 (Homo sapiens, UniProt P17947 1-270). The method, boiled down:
as §1

Test [8] deals with SPIB (Homo sapiens, UniProt Q01892 1-262). A digest of the protocol: as §1
SPIB, sequence (Q01892 whole entry): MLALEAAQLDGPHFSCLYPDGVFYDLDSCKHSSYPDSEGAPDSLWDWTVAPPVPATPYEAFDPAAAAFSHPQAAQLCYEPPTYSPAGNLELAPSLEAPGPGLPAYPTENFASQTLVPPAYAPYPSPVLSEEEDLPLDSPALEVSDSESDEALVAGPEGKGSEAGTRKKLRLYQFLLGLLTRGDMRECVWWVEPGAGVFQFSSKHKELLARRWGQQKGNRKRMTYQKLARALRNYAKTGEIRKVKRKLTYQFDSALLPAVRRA
Test [9] has as its target T6, ELK3 (Homo sapiens, UniProt P41970 1-407).
T6 sequence: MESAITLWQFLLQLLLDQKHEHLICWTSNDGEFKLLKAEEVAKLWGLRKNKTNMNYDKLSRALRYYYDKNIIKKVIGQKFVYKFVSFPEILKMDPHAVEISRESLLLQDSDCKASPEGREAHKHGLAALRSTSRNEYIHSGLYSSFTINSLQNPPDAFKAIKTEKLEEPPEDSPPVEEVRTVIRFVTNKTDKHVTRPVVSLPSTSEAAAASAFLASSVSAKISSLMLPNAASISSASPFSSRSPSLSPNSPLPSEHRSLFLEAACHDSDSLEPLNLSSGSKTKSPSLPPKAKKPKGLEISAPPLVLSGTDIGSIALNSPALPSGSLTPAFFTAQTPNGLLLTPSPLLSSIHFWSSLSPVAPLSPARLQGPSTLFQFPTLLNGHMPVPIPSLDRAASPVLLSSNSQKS
The method, boiled down:
as §1

ELF1, sequence (P32519 whole entry): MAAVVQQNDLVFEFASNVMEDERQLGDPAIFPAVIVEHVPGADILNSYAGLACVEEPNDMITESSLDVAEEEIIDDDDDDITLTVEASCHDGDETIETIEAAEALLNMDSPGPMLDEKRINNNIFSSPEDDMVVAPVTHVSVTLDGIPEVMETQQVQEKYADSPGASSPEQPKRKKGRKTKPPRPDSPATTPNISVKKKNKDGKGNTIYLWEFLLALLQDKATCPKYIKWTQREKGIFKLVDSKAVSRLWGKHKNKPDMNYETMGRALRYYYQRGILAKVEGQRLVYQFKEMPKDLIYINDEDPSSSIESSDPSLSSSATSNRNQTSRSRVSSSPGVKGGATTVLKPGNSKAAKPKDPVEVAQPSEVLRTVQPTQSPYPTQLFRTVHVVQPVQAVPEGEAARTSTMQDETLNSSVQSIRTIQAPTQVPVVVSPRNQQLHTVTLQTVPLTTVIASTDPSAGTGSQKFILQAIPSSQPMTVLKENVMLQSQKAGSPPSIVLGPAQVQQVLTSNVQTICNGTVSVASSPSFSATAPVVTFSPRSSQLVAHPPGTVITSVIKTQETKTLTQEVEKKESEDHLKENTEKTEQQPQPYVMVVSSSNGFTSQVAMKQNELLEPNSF

In the case of CATAAC, the binding signal in test [1] was 1.09 fold enrichment (6-mer frequency, TF over GST control); in test [2], 1.2 fold enrichment (6-mer frequency, TF over GST control); in test [3] it was 1.15 fold enrichment (6-mer frequency, TF over GST control); in test [4], 1.1 fold enrichment (6-mer frequency, TF over GST control); in test [5], 1.22 fold enrichment (6-mer frequency, TF over GST control); in [6] it was 1.09 fold enrichment (6-mer frequency, TF over GST control). In addition, the binding signal in [7] is 1.16 fold enrichment (6-mer frequency, TF over GST control); in test [8], 1.13 fold enrichment (6-mer frequency, TF over GST control); in test [9], 1.18 fold enrichment (6-mer frequency, TF over GST control).

For CTCCGC, the binding signal in test [1] was 1.51 fold enrichment (6-mer frequency, TF over GST control); in [2], 1.63 fold enrichment (6-mer frequency, TF over GST control); in test [3] it was 1.58 fold enrichment (6-mer frequency, TF over GST control); in test [4], 1.38 fold enrichment (6-mer frequency, TF over GST control); in test [5], 1.56 fold enrichment (6-mer frequency, TF over GST control); in [6] it was 1.37 fold enrichment (6-mer frequency, TF over GST control). For the same sequence, the binding signal in test [7] was 1.56 fold enrichment (6-mer frequency, TF over GST control); in test [8] it was 1.37 fold enrichment (6-mer frequency, TF over GST control); in test [9] it was 1.5 fold enrichment (6-mer frequency, TF over GST control).

AACCAT: the binding signal in test [1] is 1.14 fold enrichment (6-mer frequency, TF over GST control); in [2], 1.17 fold enrichment (6-mer frequency, TF over GST control); in [3], 1.16 fold enrichment (6-mer frequency, TF over GST control); in [4], 1.2 fold enrichment (6-mer frequency, TF over GST control); in [5], 1.18 fold enrichment (6-mer frequency, TF over GST control); in [6] it was 1.22 fold enrichment (6-mer frequency, TF over GST control). The binding signal in test [7] is 1.12 fold enrichment (6-mer frequency, TF over GST control); in test [8], 1.12 fold enrichment (6-mer frequency, TF over GST control); in [9], 1.28 fold enrichment (6-mer frequency, TF over GST control).

Regarding CTCATA, the binding signal in [1] was 1.39 fold enrichment (6-mer frequency, TF over GST control); in test [2], 1.48 fold enrichment (6-mer frequency, TF over GST control); in [3], 1.36 fold enrichment (6-mer frequency, TF over GST control); in [4], 1.3 fold enrichment (6-mer frequency, TF over GST control); in test [5], 1.38 fold enrichment (6-mer frequency, TF over GST control); in test [6], 1.27 fold enrichment (6-mer frequency, TF over GST control). Further, the binding signal is 1.43 fold enrichment (6-mer frequency, TF over GST control) in [7]; 1.48 fold enrichment (6-mer frequency, TF over GST control) in test [8]; 1.34 fold enrichment (6-mer frequency, TF over GST control) in test [9].

Turning to ATCCAA, the binding signal in [1] was 1.15 fold enrichment (6-mer frequency, TF over GST control); in test [2] it was 1.19 fold enrichment (6-mer frequency, TF over GST control); in test [3], 1.18 fold enrichment (6-mer frequency, TF over GST control); in test [4] it was 1.09 fold enrichment (6-mer frequency, TF over GST control); in test [5], 1.2 fold enrichment (6-mer frequency, TF over GST control); in test [6] it was 1.1 fold enrichment (6-mer frequency, TF over GST control). In addition, the binding signal was 1.11 fold enrichment (6-mer frequency, TF over GST control) in test [7]; 1.22 fold enrichment (6-mer frequency, TF over GST control) in [8]; 1.14 fold enrichment (6-mer frequency, TF over GST control) in test [9].

With GTCCCC, the binding signal was 1.14 fold enrichment (6-mer frequency, TF over GST control) in test [1]; 1.29 fold enrichment (6-mer frequency, TF over GST control) in test [2]; 1.19 fold enrichment (6-mer frequency, TF over GST control) in test [3]; 1.23 fold enrichment (6-mer frequency, TF over GST control) in [4]; 1.19 fold enrichment (6-mer frequency, TF over GST control) in test [5]; 1.28 fold enrichment (6-mer frequency, TF over GST control) in test [6]. Moreover, the binding signal in test [7] is 1.23 fold enrichment (6-mer frequency, TF over GST control); in test [8], 1.24 fold enrichment (6-mer frequency, TF over GST control); in test [9] it was 1.29 fold enrichment (6-mer frequency, TF over GST control).

Take CTCCAT: the binding signal in [1] is 1.34 fold enrichment (6-mer frequency, TF over GST control); in test [2], 1.38 fold enrichment (6-mer frequency, TF over GST control); in [3] it was 1.31 fold enrichment (6-mer frequency, TF over GST control); in [4], 1.34 fold enrichment (6-mer frequency, TF over GST control); in [5] it was 1.34 fold enrichment (6-mer frequency, TF over GST control); in [6] it was 1.37 fold enrichment (6-mer frequency, TF over GST control). Further, the binding signal was 1.32 fold enrichment (6-mer frequency, TF over GST control) in [7]; 1.25 fold enrichment (6-mer frequency, TF over GST control) in [8]; 1.36 fold enrichment (6-mer frequency, TF over GST control) in test [9].
